The list is not random: actives were taken first. Their share in the collection is about 1.1%.
PI4K2A block – qHTS for small molecular inhibitors of PI4K2A; Phosphatidylinositol 4-kinase type 2-alpha (Homo sapiens), Q9BTU6; purified PI4K2A, ADP-Glo luminescence, 1 h; hits give low values; activity change, negative = inhibition, % at 76.9 µM; 420,000 tested, 0.13% active; in the data active = activity change below about -50%; inconclusive = mostly about -30% to -49%
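PI4K2A activity was measured by ADP-Glo luminescence: enzyme (4 ug/mL stock) and phosphatidylinositol (1.2 mM stock) in Tris pH 7.5/MgCl2/EGTA/Triton X-100 buffer were reacted with ATP (300 microM stock) for one hour at ambient temperature.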
TrxR1 substrate – qHTS Assay for Substrates of Mammalian Selenoprotein Thioredoxin Reductase 1 (TrxR1): qHTS. Thioredoxin reductase 1, cytoplasmic (Rattus norvegicus), O89049. purified TrxR1 substrate turnover, NADPH consumption readout. Potency, µM (series often up to 114 µM). 390,000 tested, 0.01% active. AID 588456, 2011; note: nearly all actives have a fitted effect of over 50% in size
Target sequence (O89049 whole entry, looked up): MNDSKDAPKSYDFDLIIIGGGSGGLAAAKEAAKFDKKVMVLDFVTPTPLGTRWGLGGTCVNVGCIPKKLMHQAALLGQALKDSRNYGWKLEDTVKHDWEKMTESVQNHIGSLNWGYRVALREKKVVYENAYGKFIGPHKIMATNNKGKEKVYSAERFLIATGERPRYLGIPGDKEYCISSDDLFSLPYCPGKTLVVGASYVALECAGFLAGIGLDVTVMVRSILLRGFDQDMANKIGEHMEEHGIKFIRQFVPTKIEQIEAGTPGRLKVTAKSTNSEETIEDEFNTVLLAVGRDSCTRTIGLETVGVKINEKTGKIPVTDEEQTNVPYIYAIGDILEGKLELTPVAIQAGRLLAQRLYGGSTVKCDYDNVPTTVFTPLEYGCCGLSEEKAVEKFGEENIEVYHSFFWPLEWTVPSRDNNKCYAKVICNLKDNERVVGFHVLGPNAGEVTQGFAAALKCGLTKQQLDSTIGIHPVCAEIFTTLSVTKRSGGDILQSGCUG
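Rat TrxR1, dispensed at 90 nM, was prereduced with 400 uM NADPH (final) for 5 min at ~22 deg C, then incubated with compound 15 min before 400 uM selenite. A first-read NADPH fluorescence drop versus no-compound background flagged substrates.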
GALK inh – qHTS Assay for Inhibitors of Human Galactokinase (GALK). Purified GALK, Kinase-Glo residual ATP luminescence. 270,000 tested, 0.007% active. AID 1868, 2009. P51570. Potency, µM (top dose mostly 57.5 µM), hits mostly inhibitors
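Human GALK (5 nM) with 35 uM ATP and 100 uM galactose in 20 mM HEPES pH 8.0, 5 mM MgCl2, 60 mM NaCl, 1 mM DTT, 0.01% BSA. After 1 h at room temperature, leftover ATP was read by Kinase-Glo Plus luminescence.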
TrxR1 inh – qHTS Assay for Inhibitors of Mammalian Selenoprotein Thioredoxin Reductase 1 (TrxR1): qHTS | Thioredoxin reductase 1, cytoplasmic (Rattus norvegicus), O89049 | recombinant rTrxR1, NADPH fluorescence consumption, selenite substrate | Potency, µM (series often up to 114 µM), hits mostly inhibitors | 390,000 tested, 1% active; note: nearly all actives have a fitted effect of over 65% in size
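Rat TrxR1 (90 nM in the dispensed reagent) was pre-reduced with 400 uM NADPH for 5 min at room temperature, then incubated with compound for 15 min. After 400 uM selenite was added, NADPH fluorescence (Ex 340/Em 450 nm) was followed for 8 min.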
Of the large screens only hits and unclear results are named; the others gave an inactive call. Unless noted, calls come from the whole dose curve; as a rule, active = well fitted curve in the direction sought with a large enough effect; inconclusive = small, poorly fitted or top-dose-only effect, or another doubt; inactive = no such curve, though single readings can be large; an effect the other way counts as inactive or inconclusive.

Oc1ccc(/C=C/c2ccc(/C=C/c3ccc(O)cc3)c(Br)c2)cc1	TrxR1 inh 22µM (no result: GALK inh)
CCOC(=O)CC1(C)Sc2ccccc2N1S(=O)(=O)c1ccc(C)cc1 (stereo not given)	none (no result: TrxR1 substrate, GALK inh, TrxR1 inh)
Cc1ccc(C(=O)N2CCN3C(=O)c4ccccc4C23c2ccc(Cl)cc2)cc1 (stereo not given)	none
CCOc1ccc2[nH]c(SCC(=O)OC)c([N+](=O)[O-])c2c1	none
O=[N+]([O-])c1ccc(/C=N\O)o1	none (no result: TrxR1 substrate, GALK inh, TrxR1 inh)
CCN1CCN(C(c2ccc(Cl)cc2)c2c(O)cc(C)n(CCOC)c2=O)CC1 (stereo not given)	TrxR1 inh inconclusive (no result: GALK inh)
O=C1C(C2=C(O)c3ccccc3C2=O)=Nc2ccccc21	TrxR1 substrate 35.5µM, GALK inh inconclusive, TrxR1 inh 14.1µM
Clc1ccc(OCc2nc(-c3ccc(-n4cccc4)cc3)no2)cc1	none (no result: GALK inh)
CCOC(=O)N1C(=O)[C@@](c2ccc(Cl)cc2)(C(C)C)N1C(=O)OCC	TrxR1 inh inconclusive (no result: GALK inh)
COC(=O)c1nn2c(C(F)(F)F)cc(-c3ccc(Br)o3)nc2c1Br	TrxR1 inh 6.3µM
N=C(N)c1ccc(/C=C/c2ccc(C(=N)N)cc2O)cc1	none (no result: GALK inh)
O=C(/C=C1\NC2(CCCC2)Cc2ccccc21)N1CCOCC1	TrxR1 inh 39.8µM
O=C(C[n+]1cccc(Br)c1)c1cc(Cl)ccc1Cl	TrxR1 inh 11µM (no result: PI4K2A block, GALK inh)
CC(=O)c1ccc(NC(=O)c2ccc3nc(-c4ccco4)c(-c4ccco4)nc3c2)cc1	PI4K2A block -56.2, TrxR1 inh 2.51µM
CC(=O)Oc1ccc(N2C(=O)C3C(C2=O)C2C=CC3C23CC3)cc1[N+](=O)[O-] (stereo not given)	none
Cc1ccc(C(=O)N/C(=C/c2ccco2)C(=O)NCC2CCCO2)cc1 (stereo not given)	TrxR1 inh inconclusive
CCN(CC)C(=O)C1CN2CCc3cc(OC)c(OC)cc3C2CC1OC(C)=O (stereo not given)	none (no result: TrxR1 substrate, GALK inh, TrxR1 inh)
Cc1sc2ncn(-n3c(C)ccc3C)c(=O)c2c1C	TrxR1 inh inconclusive
N#C/C(=C1\SCC(c2ccccc2Cl)S1)n1ccnc1 (stereo not given)	none (no result: TrxR1 substrate, GALK inh, TrxR1 inh)
O=c1cc(-c2ccccc2)oc2ccc(Cl)cc12	none (no result: GALK inh)
COc1ccc(OC)c(NC(=O)Cn2cc(S(=O)(=O)c3ccccc3)c(=O)c3cc(C)ccc32)c1	none (no result: GALK inh)
CCN(c1ccccc1)S(=O)(=O)c1ccc(NC(=O)c2nc(S(C)(=O)=O)ncc2Cl)cc1	TrxR1 inh 0.4µM
CCCN1C(=O)c2ccccc2CC1(C)C(=O)NC1CCCCC1 (stereo not given)	none (no result: GALK inh)
CCN1CCN(C(c2ccc(OC)cc2)c2c(O)cc(C)n(CCOC)c2=O)CC1 (stereo not given)	TrxR1 inh 14µM (no result: GALK inh)
Cc1ccccc1OCC(=O)Nc1ccccc1OCc1cc(=O)n2ccccc2n1	none (no result: GALK inh)
CN(C)Cc1c(O)ccc2c1O/C(=C\C=C\c1ccccc1)C2=O	TrxR1 inh 79.4µM
Cc1nnc(Sc2cc(NCCCO)c([N+](=O)[O-])c3nonc23)s1	PI4K2A block inconclusive, TrxR1 inh inconclusive
COc1cc(N)c2ncccc2c1Br	PI4K2A block -52 (no result: GALK inh)
O=C(Cn1cc(COc2c(F)c(F)cc(F)c2F)nn1)c1ccc(O)cc1	TrxR1 inh 50µM (no result: GALK inh)
COc1cccc(CCNC(=O)C2CCC(=O)N(Cc3cccc(OC)c3)C2)c1 (stereo not given)	none
O=C(NCC(c1ccco1)S(=O)(=O)c1cccs1)c1ccc(Cl)cc1 (stereo not given)	none (no result: GALK inh)
O=C(NC(=S)NCc1ccc(F)cc1)c1ccccc1	TrxR1 inh 12.6µM (no result: GALK inh)
COc1ccc(CCNC(=O)CCc2cn(Cc3ccccc3Cl)c3ccccc23)c(OC)c1	none (no result: GALK inh)
COc1ccc(C(c2c(O)cc(C)n(Cc3ccco3)c2=O)N2CCN(c3ccccc3)CC2)cc1 (stereo not given)	TrxR1 inh 15.8µM (no result: GALK inh)
CCN(CC)S(=O)(=O)c1nnc(NC(=O)COc2ccc(Cl)cc2)s1	none (no result: GALK inh)
O=C(O)c1ccc(-n2ncc(Cl)c(Cl)c2=O)cc1	none (no result: TrxR1 substrate, GALK inh, TrxR1 inh)
O=C(NC1CC1)c1ccc2nc(-c3ccco3)c(-c3ccco3)nc2c1	TrxR1 inh 2.51µM (no result: PI4K2A block, GALK inh)
C/C=C1\[C@H]2C=C(C)C[C@]1(N)c1ccc(=O)[nH]c1C2	none (no result: TrxR1 substrate, GALK inh, TrxR1 inh)
CN(CC1(C)CCCO1)S(=O)(=O)c1ccc(Cl)c(S(N)(=O)=O)c1 (stereo not given)	none (no result: TrxR1 substrate, GALK inh, TrxR1 inh)
Cc1cccc(C)c1NC(=O)c1nc(S(=O)(=O)Cc2ccccc2)ncc1Cl	TrxR1 inh 16µM
Cc1cnc(CNC(=O)CC2C(=O)NCCN2Cc2ccccc2C(F)(F)F)cn1 (stereo not given)	PI4K2A block -61, TrxR1 inh inconclusive
CCc1ccc(NC(=O)CSc2nnc(-c3ccccc3)n2CC)cc1	none (no result: PI4K2A block, GALK inh)
CCCCCCCCCCCCCCC[C@H](O)[C@@H](N)CO	none (no result: TrxR1 substrate, GALK inh, TrxR1 inh)
N/C(=N/OC(=O)c1ccccc1Cl)c1nonc1N	PI4K2A block -53.5
COc1ccc(OC)c(NC(=O)c2nc(S(=O)(=O)Cc3ccccc3F)ncc2Cl)c1	TrxR1 inh inconclusive (no result: PI4K2A block, GALK inh)
CC(=O)n1cc(CO)c2ccccc21	none (no result: GALK inh)
Cc1cccc(C)c1NC(=O)c1nc(S(=O)(=O)Cc2ccccc2F)ncc1Cl	TrxR1 inh 4.5µM (no result: PI4K2A block, GALK inh)
CN(C)[C@@H]1C(=O)C(C(N)=O)=C(O)[C@@]2(O)C(=O)C3=C(O)c4c(O)cccc4C[C@H]3C[C@@H]12	none (no result: TrxR1 substrate, GALK inh, TrxR1 inh)
O=C1NC(=S)S/C1=C\C=C\c1ccc([N+](=O)[O-])o1	TrxR1 inh 10µM
COc1ccc(CCNC(=O)/C=C/c2ccco2)cc1	TrxR1 inh 35µM
O=c1c2ccccc2sc2nc(C3CCCCC3)n(Cc3ccco3)c(=O)c12	none
COc1ccc(NC(=S)Nc2ccc3snnc3c2)cc1	none
Cc1ccc(-c2nc3ccccn3c2Nc2ccccc2C)o1	TrxR1 inh inconclusive (no result: PI4K2A block, GALK inh)
CC(=O)Nc1cc(OC(C)=O)c2nonc2c1OC(C)=O	PI4K2A block -53, TrxR1 substrate inconclusive
N#C/C(=C\c1cc(Cl)cc(Cl)c1O)C(=O)NC1CCCCC1	TrxR1 inh 79.4µM
Oc1ccc2ccccc2c1CNc1ccc(Br)cc1	TrxR1 inh 28.2µM
Cc1cccc(Nc2nc(-c3ccccc3)c3cc(C)ccc3n2)c1	none (no result: GALK inh)
O=S(=O)(NCC(c1cccs1)S(=O)(=O)c1ccccc1)c1ccccc1 (stereo not given)	TrxR1 inh 0.562µM (no result: GALK inh)
Cc1ccc(CSc2nc3cccnc3n2Cc2nc(-c3ccccc3F)oc2C)cc1	none (no result: GALK inh)
Cc1ccc(C(=O)NC(=C(Cl)Cl)S(=O)(=O)c2ccc(Cl)cc2)cc1	TrxR1 inh 32µM
CCc1nc(-c2ccc(C)c(S(=O)(=O)N3CCN(c4ccc(C(C)=O)cc4)CC3)c2)no1	none (no result: GALK inh)
O=c1oc(-c2ccccc2)cc(Cl)c1Cl	TrxR1 inh 5.62µM
